Where “and” joins values, the source holds several entries; their conditions need not be identical. Identical values can stand only once. Calls of active or inactive are those of the source.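 The calls were made as follows, unless noted: active = normalized viability below 100% at a tested concentration; inactive = the rest.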
Experiments:
[1] = P. berghei load reduction in hepatocytes – cell-based, HepG2, luciferase luminescence, HepG2 viability, primary screen (AID 624349; in the data active = parasite load remaining mostly below about 12%, no sharp cut-off; inactive = mostly above about 10%;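 also: 100% = mean of DMSO negative control wells on the same plate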); conditions: P. berghei liver stage in HepG2, luciferase luminescence, concentration not given here; parasite load remaining: stronger effect = lower value; viability: measured here: HepG2 viability without parasites
[2] = Wnt pathway potentiators raising nuclear beta-catenin – imaging, WNT3A-conditioned medium, mouse C2C12, NPC library, primary screen (AID 1117326; in the data active = nuclear beta-catenin stimulation mostly above about 4.2%, no sharp cut-off; inactive = mostly below about 10%); conditions: stronger effect = higher value
[3] = stimulators of insulin release from INS-1E, primary screen, cell-based, 5 mM glucose, NPC library (AID 1117329;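 active = compound raises insulin release from rat beta cells at 5 mM glucose, no numeric limit stated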); conditions: rat INS-1E insulin secretion, at 10 µM, stronger effect = higher value
[4] = growth inhibition of GSK3B-pretreated HCT116 cells – cell-based, CellTiter-Glo, 0.2 to 20 µM (AID 1117336;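 active = compounds lowering colon cancer cell viability after pretreatment blocking the GSK3B kinase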); conditions: HCT116 viability after GSK3B inhibitor, at 20 µM, stronger effect = higher value
[5] = inhibition of endothelial tube formation, primary screen, imaging, VEGF stimulated, CD31 staining, tube area, NPC library (AID 1117340;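 active = compound that reduces growth-factor-driven endothelial tube area in a mixed cell culture, no cutoff stated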); conditions: VEGF-stimulated ADSC/ECFC co-culture, at 10 µM, stronger effect = higher value
[6] = GLP1 release stimulators, primary, NCI-H716, NPC library (AID 1117341;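 active = compound raises GLP1 secretion from the human gut endocrine cells, with no numeric limit stated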); conditions: NCI-H716 cells, at 10 µM, stronger effect = higher value
[7] = HCT116 colon cancer cell growth inhibition, primary screen, CellTiter-Glo luminescence, NPC library (AID 1117342;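 active = compounds that lower survival of HCT116 colon cancer cells in the luminescence readout, no numeric limit stated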); conditions: at 20 µM (top of the series)
[8] = reduced SW480 viability measured with CellTiter-Glo, NPC library, primary (AID 1117343;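 active = compounds that lower viability of the colon cancer cells in the luminescence readout, with no numeric limit stated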); conditions: CellTiter-Glo luminescence; at 20 µM (top of the series) unless noted
[9] = NPC library primary testing for decreased DLD-1 cell viability via CellTiter-Glo (AID 1117346;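 active = compounds that lower survival of DLD-1 colon cancer cells in the luminescence readout, no cutoff given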); conditions: DLD-1 viability, CellTiter-Glo luminescence; at 20 µM (top of the series)
[10] = EMT-state selective cytotoxicity in co-culture – imaging, PC-3E GFP, TEM4-18 mCherry, primary screen (AID 1345086;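 active = compounds killing one labelled cell type while sparing the other, by normalised counts and ratio limits, not self-fluorescent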;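 as to all read-outs here: cells exposed to compound for 72 h before imaging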;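 as to red/green cell ratio (normalised): normalised mesenchymal count divided by normalised epithelial count so high means epithelial killing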); conditions: PC-3E GFP / TEM4-18 mCherry co-culture, imaging cell counts, at 1 µM; for red/green cell ratio (normalised): actives lie on both sides, counts scaled to control wells, 1 = unselective
[11] = viability loss with induced miR-34 in A549 – imaging, A549 dox-inducible miR-34, nuclei and caspase counts, primary screen (AID 1347080;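 active = compounds whose cell count with miR-34 switched on is under 0.7 times the count with it off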); conditions: A549 miR-34 inducible, Hoechst nuclei count, 48 h
[12] = MELAS cybrid and Rieske KO viability enhancers – cell-based, MELAS cybrids, Rieske KO mouse fibroblasts, CellTiter-Glo, primary screen (AID 1508586;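 active = mean z-score across replicates of 1.96 or higher in either the MELAS or the Rieske mutant cell line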;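 also: z relative to plate mean and SD of compound and empty wells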); conditions: low glucose
[13] = drug combination growth inhibition, ovarian cancer – cell-based, oncology-focused library, rucaparib conditional, profiling panel (AID 1508598); conditions: patient-derived ovarian cancer cells, CellTiter-Glo viability, 144 h, stronger effect = lower value
[14] = target: NAD(+) hydrolase SARM1 (Homo sapiens) (UniProt Q6SZW1); experiment: blocking NAD cleavage by SARM1 SAM-TIR – cell lysate, NAD-Glo luminescence (AID 1508614;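 active = compound whose remaining NAD level is above about 45 nM, limit read from the data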;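 also: higher remaining NAD means stronger inhibition of SARM1 NADase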); conditions: SAM-TIR HEK293T lysate NADase, at 1 µM, stronger effect = higher value
Sequence of NAD(+) hydrolase SARM1 (Homo sapiens) (Q6SZW1 whole entry, looked up): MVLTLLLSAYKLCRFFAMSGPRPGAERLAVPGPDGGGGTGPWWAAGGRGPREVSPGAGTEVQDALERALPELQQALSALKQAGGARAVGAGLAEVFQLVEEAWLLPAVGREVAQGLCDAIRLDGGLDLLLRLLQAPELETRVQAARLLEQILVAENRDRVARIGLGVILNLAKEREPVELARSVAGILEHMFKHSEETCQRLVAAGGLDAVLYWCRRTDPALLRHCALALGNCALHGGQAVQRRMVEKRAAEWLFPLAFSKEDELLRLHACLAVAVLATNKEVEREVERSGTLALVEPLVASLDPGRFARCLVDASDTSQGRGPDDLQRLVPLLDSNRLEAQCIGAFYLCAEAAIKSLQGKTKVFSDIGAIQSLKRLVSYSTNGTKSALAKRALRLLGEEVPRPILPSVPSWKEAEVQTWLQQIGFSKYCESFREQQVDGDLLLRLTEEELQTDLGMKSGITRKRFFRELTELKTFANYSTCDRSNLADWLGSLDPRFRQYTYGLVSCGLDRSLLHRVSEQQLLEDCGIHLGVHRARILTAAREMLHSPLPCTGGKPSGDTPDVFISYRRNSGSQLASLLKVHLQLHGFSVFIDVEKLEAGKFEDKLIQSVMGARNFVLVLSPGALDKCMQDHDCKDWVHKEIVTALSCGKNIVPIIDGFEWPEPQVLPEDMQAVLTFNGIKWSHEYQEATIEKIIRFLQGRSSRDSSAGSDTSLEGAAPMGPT

[15] = measured here: epithelial PC-3E GFP cell survival
[16] = measured here: mesenchymal TEM4-18 mCherry cell survival
[17] = stronger effect = lower value, cell number ratio, induced over uninduced
[18] = measured here: relative caspase fold change +Dox/-Dox
[19] = measured here: total cells with miR-34 induction, stronger effect = lower value
[20] = measured here: total cells without miR-34 induction
[21] = MELAS cybrid survival, CellTiter-Glo 48 h, stronger effect = higher value
[22] = Rieske KO mouse fibroblast survival, CellTiter-Glo 72 h
[23] = at 0.000305 µM, OCI-C5x cells, with rucaparib 10 µM, 100% = cells with rucaparib alone
[24] = at 0.000305 µM, OCI-C5x cells, without rucaparib
[25] = at 0.000305 µM, OCI-P5x cells, with rucaparib 20 µM, 100% = cells with rucaparib alone
[26] = at 0.000305 µM, OCI-P5x cells, without rucaparib
[27] = at 0.00122 µM, OCI-C5x cells, with rucaparib 10 µM, 100% = cells with rucaparib alone
[28] = at 0.00122 µM, OCI-C5x cells, without rucaparib
[29] = at 0.00122 µM, OCI-P5x cells, with rucaparib 20 µM, 100% = cells with rucaparib alone
[30] = at 0.00122 µM, OCI-P5x cells, without rucaparib
[31] = at 0.00488 µM, OCI-C5x cells, with rucaparib 10 µM, 100% = cells with rucaparib alone
[32] = at 0.00488 µM, OCI-C5x cells, without rucaparib
[33] = at 0.00488 µM, OCI-P5x cells, with rucaparib 20 µM, 100% = cells with rucaparib alone
[34] = at 0.00488 µM, OCI-P5x cells, without rucaparib
[35] = at 0.0195 µM, OCI-C5x cells, with rucaparib 10 µM, 100% = cells with rucaparib alone
[36] = at 0.0195 µM, OCI-C5x cells, without rucaparib
[37] = at 0.0195 µM, OCI-P5x cells, with rucaparib 20 µM, 100% = cells with rucaparib alone
[38] = at 0.0195 µM, OCI-P5x cells, without rucaparib
[39] = at 0.0781 µM, OCI-C5x cells, with rucaparib 10 µM, 100% = cells with rucaparib alone
[40] = at 0.0781 µM, OCI-C5x cells, without rucaparib
[41] = at 0.0781 µM, OCI-P5x cells, with rucaparib 20 µM, 100% = cells with rucaparib alone
[42] = at 0.0781 µM, OCI-P5x cells, without rucaparib
[43] = at 0.313 µM, OCI-C5x cells, with rucaparib 10 µM, 100% = cells with rucaparib alone
[44] = at 0.313 µM, OCI-C5x cells, without rucaparib
[45] = at 0.313 µM, OCI-P5x cells, with rucaparib 20 µM, 100% = cells with rucaparib alone
[46] = at 0.313 µM, OCI-P5x cells, without rucaparib
[47] = at 1.25 µM, OCI-C5x cells, with rucaparib 10 µM, 100% = cells with rucaparib alone
[48] = at 1.25 µM, OCI-C5x cells, without rucaparib
[49] = at 1.25 µM, OCI-P5x cells, with rucaparib 20 µM, 100% = cells with rucaparib alone
[50] = at 1.25 µM, OCI-P5x cells, without rucaparib
[51] = at 5 µM, OCI-C5x cells, with rucaparib 10 µM, 100% = cells with rucaparib alone
[52] = at 5 µM, OCI-C5x cells, without rucaparib
[53] = at 5 µM, OCI-P5x cells, with rucaparib 20 µM, 100% = cells with rucaparib alone
[54] = at 5 µM, OCI-P5x cells, without rucaparib

CN(N=O)C(=O)N[C@@H]1[C@@H](O)[C@H](O)[C@@H](CO)O[C@@H]1O
2.9%: nuclear beta-catenin stimulation ([2]; stimulation, at 2 µM)
8550 and 11000: cell count [11, 19]
active: viability [13, 33] 97.2% | viability [13, 45] 98.9% | viability [13, 47] 97.9% | viability [13, 49] 87.8% | viability [13, 53] 87.3% | viability [13, 54] 98.1%
0.385: z-score [12, 22]
10200 and 12600: cell count [11, 20]
0.95: normalised cell number [10, 15]
97.3% and 74.3% and 97.4%: viability [1]
inactive: parasite load remaining [1] 90.3% and 138% and 42.6% | nuclear beta-catenin stimulation ([2]; at 10 µM) 0.9% | insulin secretion stimulation [3] 0.5% | viability decrease [4] -5.6% | tube area decrease [5] 10.3% | GLP1 secretion stimulation [6] 0.8% | inhibition of viability [7] -6.13% | viability decrease (inhibition) [8] 42% | viability decrease (inhibition) [9] -37.7% | red/green cell ratio (normalised) [10] 1.14 | fold change [11, 17] 0.837 and 0.877 | z-score [12, 21] 0.426 | viability [13, 23] 107% | viability [13, 24] 111% | viability [13, 25] 108% | viability [13, 26] 121% | viability [13, 27] 110% | viability [13, 28] 114% | viability [13, 29] 101% | viability [13, 30] 115% | viability [13, 31] 102% | viability [13, 32] 121% | viability [13, 34] 113% | viability [13, 35] 111% | viability [13, 36] 114% | viability [13, 37] 100% | viability [13, 38] 116% | viability [13, 39] 106% | viability [13, 40] 122% | viability [13, 41] 104% | viability [13, 42] 112% | viability [13, 43] 106% | viability [13, 44] 126% | viability [13, 46] 113% | viability [13, 48] 109% | viability [13, 50] 105% | viability [13, 51] 103% | viability [13, 52] 101%
1.08: normalised cell number [10, 16]
1.24 and 1.12: fold change [11, 18]

COc1c(C)c2c(c(O)c1C/C=C(\C)CCC(=O)OCCN1CCOCC1)C(=O)OC2
active: viability decrease [4] 98.3% | tube area decrease [5] 79.8% | inhibition of viability [7] 83.9% | viability decrease (inhibition) [8] 71.8% | viability decrease (inhibition) [9] 53.3% | viability [13, 25] 90.9% | viability [13, 29] 95.2% | viability [13, 42] 87.7% | viability [13, 45] 89.1% | viability [13, 46] 63.2% | viability [13, 49] 74.3% | viability [13, 50] 42.1% | viability [13, 51] 69% | viability [13, 52] 52.7% | viability [13, 53] 52.6% | viability [13, 54] 30.9%
1.62: z-score [12, 22]
1.15: fold change [11, 18]
140%: viability [1]
inactive: parasite load remaining [1] 10.4% | nuclear beta-catenin stimulation ([2]; at 10 µM) 19.6% | insulin secretion stimulation [3] 1.7% | GLP1 secretion stimulation [6] 0.3% | red/green cell ratio (normalised) [10] 0.71 | fold change [11, 17] 0.954 | z-score [12, 21] -0.954 | viability [13, 23] 104% | viability [13, 24] 112% | viability [13, 26] 100% | viability [13, 27] 119% | viability [13, 28] 108% | viability [13, 30] 104% | viability [13, 31] 122% | viability [13, 32] 110% | viability [13, 33] 101% | viability [13, 34] 108% | viability [13, 35] 115% | viability [13, 36] 113% | viability [13, 37] 108% | viability [13, 38] 109% | viability [13, 39] 146% | viability [13, 40] 149% | viability [13, 41] 107% | viability [13, 43] 172% | viability [13, 44] 147% | viability [13, 47] 157% | viability [13, 48] 110% | remaining NAD [14] 10 nM
3090: cell count [11, 19]
3240: cell count [11, 20]
0.88: normalised cell number [10, 16]
28.6%: nuclear beta-catenin stimulation ([2]; stimulation, at 2 µM)
1.24: normalised cell number [10, 15]

From PubChem BioAssay
